Measured values published in PubChem BioAssay (Tox21).
Results filed as inconclusive are left out. Unmarked numbers belong to inactive results. Activity calls are given as the source filed them. The call rests on the fitted dose curve; in most records, active means well fitted cell-killing curve with a large enough effect in the repeat runs; inconclusive means weak or mixed curves, or effect the other way; inactive means flat fitted curve, though single readings scatter.

Assay: qHTS assay to identify small molecule agonists of the estrogen receptor beta (ER-beta) signaling pathway - cell viability counter screen (AID 1259380); further: nearly all actives have a fitted effect of over 30% in size
Conditions: ER-beta-bla HEK293T viability, CellTiter-Glo luminescence, 16 h; series mostly up to 92.4 µM; activity change, negative = cytotoxicity: at the top concentration
From the text: National Center for Advancing Translational Sciences [NCATS]
NIH Chemical Genomics Center [NCGC]
U.S. Environmental Protection Agency [EPA]
National Institutes of Environmental Health Sciences [NIEHS]
National Toxicology Program [NTP]
U.S. Food and Drug Administration [FDA]
Estrogen receptor (ER), a nuclear hormone receptor, plays an important role in development, metabolic homeostasis and reproduction. Two subtypes of ER, ER-alpha and ER-beta, have similar expression patterns with some uniqueness in both types. Endocrine disrupting chemicals (EDCs) and their interactions with steroid hormone receptors like ER causes disruption of normal endocrine function. To identify the compounds that activate ER signaling, an ER beta-UAS-bla GripTite cell line (Life Technologies, Madison, WI, USA) containing a beta-lactamase reporter gene under the control of an UAS response element was used to screen Tox21 10K compound library. The cytotoxicity of the Tox21 compound library against the ER-beta-bla cell line was tested in parallel by measuring the cell viability using CellTiter-Glo assay in the same wells.
Tox21 Assay Protocol Summary:
ER-beta-UAS-bla HEK293T cells were dispensed at 2,000 cells/5 uL of assay medium containing 2% charcoal stripped FBS per well into black wall/clear-bottom 1536-well plates using a Multidrop Combi (ThermoFisher Scientific, Waltham, MA) dispenser. After the assay plates were incubated at a 37C and 5% CO2 for 6 hr, 23 nL of compounds dissolved in DMSO, positive controls or DMSO only was transferred to the assay plate by a Pintool station (Kalypsys, San Diego, CA). The plates were incubated at 37C and 5% CO2 for 16 hr. Then 1 uL of LiveBLAzerTM B/G FRET substrate was added using a BioRAPTR FRD (Flying Reagent Dispenser, Aurora Discovery, San Diego, CA) and then the plates were incubated at room temperature for 2 hours, and fluorescence intensity was measured by an Envision plate reader (PerkinElmer, Shelton, CT). For cell viability readout that measures cytotoxicity, 4 uL/well of CellTiter-Glo reagent was added into the assay plates using a FRD. After 30 min incubation at room temperature, the luminescence intensity in the plates was measured using a ViewLux (PerkinElmer) plate reader.
On the % scale 0 is the no-effect control and ±100 the full control effect; potency means the concentration at half of the fitted maximal effect.

Row | SMILES | activity change, negative = cytotoxicity | Potency
1 | CC1CCC(C(C)(C)O)CC1 (stereo not given) | 1.9% | –
2 | C=C[Si](C)(C)Cl | 0.271% [at 8.39 µM] | –
3 | CCCC(C)C=O (stereo not given) | 4.71% | –
4 | CSc1ccc(O)cc1C | – | 61.1 µM (active)
5 | CC1(C)[C@H]2CC[C@]1(C)C(=O)C2 | 0.793% | –
6 | C1CCSC1 | -1.42% | –
7 | C/C=C/C(=O)OCC(C)C | 6.29% | –
8 | CCCCCCCCCCCCS(=O)(=O)Cl | – | 14.6 µM (active)
9 | CCOc1nc(F)cc2nc(S(=O)(=O)Nc3c(Cl)cccc3C(=O)OC)nn12 | -3.44% | –
10 | CN1CCN(CCCN2c3ccccc3Sc3ccc(Cl)cc32)CC1 | – | 21.1 µM (active)
11 | Cc1cc(F)ccc1-c1cc(N2CC[C@@H](O)[C@H]2CO)ncc1N(C)C(=O)C(C)(C)c1cc(C(F)(F)F)cc(C(F)(F)F)c1 | – | 47.8 µM (active)
12 | CC(c1cc(C(C)(C)C)cc(C(C)(C)C)c1O)c1cc(C(C)(C)C)cc(C(C)(C)C)c1O | -3.57% | –
13 | CCc1cccc(C)c1N(C(=O)CS(=O)(=O)O)C(C)COC (stereo not given) | -0.123% | –
14 | CCCCCCCCCCCCCCCCCCNC(=O)OC1CCN(C(=O)OC[C@H](COC(=O)N(Cc2cccc[n+]2CC)C(=O)c2ccccc2OC)OC)CC1 | – | 26.6 µM (active)
15 | CN[C@H]1CC[C@@H](c2ccc(Cl)c(Cl)c2)c2ccc(S(N)(=O)=O)cc21 | – | 19.3 µM (active)
16 | O=C1c2ccccc2C(=O)c2c(Cl)cccc21 | – | 32.4 µM (active)
17 | Cc1cc(C)c(O)c(C(C)(C)C)c1 | -13.1% | –
18 | CC(O)(c1ccc(Cl)cc1)c1ccc(Cl)cc1 | -10% | –
19 | O=C(Cl)c1ccc(Cl)cc1Cl | -11.8% | –
20 | CCSCC | -3.52% | –

Row | SMILES | activity change, negative = cytotoxicity | Potency
21 | C=CC(=O)OCCOC1C2CCC1C1CC=CC12 (stereo not given) | -0.168% [at 19 µM] | –
22 | CC(=O)Nc1ccc(N=Nc2cc(C)ccc2O)cc1 | -14.4% | –
23 | O=C(c1ccccc1)c1ccc(Cl)cc1 | -2.11% | –
24 | COc1cc(C(C)C)ccc1C | 2.27% [at 19 µM] | –
25 | CCC(O)CO (stereo not given) | -0.222% | –
26 | CC(CC(C)(C)C)CC(C)(C)CC(C)(C)C (stereo not given) | -3.85% [at 42.5 µM] | –
27 | ClC(c1ccccc1)(c1ccccc1)c1ccccc1 | 1.34% | –
28 | CCCCNc1ccc(NCCCC)c2c1C(=O)c1ccccc1C2=O | 6.16% [at 19 µM] | –
29 | O=C(O)C[C@H](O)C[C@H](O)/C=C/c1c(C2CC2)nc2ccccc2c1-c1ccc(F)cc1 | – | 3.26 µM (active)
30 | C/C=C/C(=O)C1=C(C)C=CCC1(C)C | -1.51% | –
31 | [Cl][Sc]([Cl])[Cl] | -0.441% | –
32 | CCc1cccc(CC)c1 | 7.88% | –
33 | Cc1cc(Br)ccc1NC(=O)CCl | – | 30.6 µM (active)
34 | CC1=C(/C=C/C(C)=C/C=C/C(C)=C\C(=O)O)C(C)(C)CCC1 | – | 9.72 µM (active)
35 | C=C(C)CCO | 5.49% | –
36 | O=C(NCc1ncc(C(F)(F)F)cc1Cl)c1c(Cl)cccc1Cl | – | 43.3 µM (active)
37 | O=c1cc[nH]cc1 | 4.35% | –
38 | C=CC(=O)O[C@H]1C[C@@H]2CC[C@@]1(C)C2(C)C | 4.43% | –
39 | CCCCCN=C(N)N/N=C/c1c[nH]c2ccc(OC)cc12 | – | 16.8 µM (active)
40 | Clc1ccc2c(Cl)ccnc2c1 | 1.22% | –
